# Measured values as given in publication PMC7862700, “An all-to-all approach to the identification of sequence-specific readers for epigenetic DNA modifications on cytosine”.
# Columns and labels:
# Assay in all cases: DAPPL (digital affinity profiling via proximity ligation, sequencing); 10 mM Tris-HCl pH 7.5, 50 mM NaCl, 1 mM DTT, 4% glycerol, room temperature, 30 min; GST-TFs on glutathione beads, 16-mer random dsDNA library, 0.1% formaldehyde crosslink after washing; high values mean tight binding
# FLI1 = molecular target: T1, FLI1 (Homo sapiens, UniProt Q01543 1-452); settings: protein: recombinant; tags: N-terminal GST; dsDNA, one strand shown
# T1 sequence: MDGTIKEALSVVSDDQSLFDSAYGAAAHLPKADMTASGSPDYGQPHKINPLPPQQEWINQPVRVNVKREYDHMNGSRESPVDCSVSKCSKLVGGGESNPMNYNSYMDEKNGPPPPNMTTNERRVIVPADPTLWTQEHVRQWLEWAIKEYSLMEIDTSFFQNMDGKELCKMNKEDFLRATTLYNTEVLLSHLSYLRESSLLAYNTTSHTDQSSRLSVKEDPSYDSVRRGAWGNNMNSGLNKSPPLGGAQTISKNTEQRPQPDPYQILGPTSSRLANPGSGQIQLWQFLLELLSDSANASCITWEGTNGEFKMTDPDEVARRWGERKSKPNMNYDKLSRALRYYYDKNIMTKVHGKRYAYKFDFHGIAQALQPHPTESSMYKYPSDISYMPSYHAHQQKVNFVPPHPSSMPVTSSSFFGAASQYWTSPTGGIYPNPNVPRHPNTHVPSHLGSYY
# Summary of the method: (§1)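 Pools of DNA-barcoded human transcription factors, expressed in yeast as GST fusions on glutathione beads and combined with a tag-only sample, were incubated with 200 nmole of a 16-mer random double-stranded DNA library. Incubation took 30 min at room temperature in Tris/NaCl/DTT/glycerol buffer and was followed by washing, 0.1% formaldehyde crosslinking, proximity ligation (BsaI/T4 ligase, 1 h, 37 °C), PCR amplification and sequencing on an Illumina NextSeq500. Binding signal is the ratio of a hexamer's read frequency for a factor to its frequency for the tag-only sample.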
# ELK1 = molecular target: T2, ELK1 (Homo sapiens, UniProt P19419 1-428); settings: protein: recombinant; tags: N-terminal GST; dsDNA, one strand shown
# T2 sequence: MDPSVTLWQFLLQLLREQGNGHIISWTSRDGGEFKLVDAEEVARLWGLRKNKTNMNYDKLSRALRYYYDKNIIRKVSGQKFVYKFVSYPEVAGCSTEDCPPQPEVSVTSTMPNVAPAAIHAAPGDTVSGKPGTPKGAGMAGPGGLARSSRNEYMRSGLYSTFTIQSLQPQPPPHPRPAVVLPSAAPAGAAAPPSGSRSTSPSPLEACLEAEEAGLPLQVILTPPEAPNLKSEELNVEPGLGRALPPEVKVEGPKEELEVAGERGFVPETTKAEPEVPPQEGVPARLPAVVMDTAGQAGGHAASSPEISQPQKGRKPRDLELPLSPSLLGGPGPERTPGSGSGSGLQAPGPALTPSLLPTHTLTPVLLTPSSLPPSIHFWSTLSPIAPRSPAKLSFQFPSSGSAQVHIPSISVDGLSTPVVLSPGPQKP
# Summary of the method: as §1
# GABPA = molecular target: T3, GABPA (Homo sapiens, UniProt Q06546 1-454); settings: protein: recombinant; tags: N-terminal GST; dsDNA, one strand shown
# T3 sequence: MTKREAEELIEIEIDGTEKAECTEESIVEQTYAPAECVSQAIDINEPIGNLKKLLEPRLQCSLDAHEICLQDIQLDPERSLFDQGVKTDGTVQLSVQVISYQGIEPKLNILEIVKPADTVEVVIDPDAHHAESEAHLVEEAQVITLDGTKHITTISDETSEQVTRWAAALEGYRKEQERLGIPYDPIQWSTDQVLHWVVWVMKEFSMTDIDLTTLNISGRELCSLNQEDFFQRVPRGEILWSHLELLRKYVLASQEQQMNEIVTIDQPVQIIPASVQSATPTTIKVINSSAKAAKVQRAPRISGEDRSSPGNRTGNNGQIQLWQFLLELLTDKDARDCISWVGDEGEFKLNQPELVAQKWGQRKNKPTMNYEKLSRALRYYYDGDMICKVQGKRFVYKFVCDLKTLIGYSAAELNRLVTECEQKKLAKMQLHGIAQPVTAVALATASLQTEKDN
# Summary of the method: as §1
# ERG = molecular target: T4, ERG (Homo sapiens, UniProt P11308 1-479); settings: protein: recombinant; tags: N-terminal GST; dsDNA, one strand shown
# T4 sequence: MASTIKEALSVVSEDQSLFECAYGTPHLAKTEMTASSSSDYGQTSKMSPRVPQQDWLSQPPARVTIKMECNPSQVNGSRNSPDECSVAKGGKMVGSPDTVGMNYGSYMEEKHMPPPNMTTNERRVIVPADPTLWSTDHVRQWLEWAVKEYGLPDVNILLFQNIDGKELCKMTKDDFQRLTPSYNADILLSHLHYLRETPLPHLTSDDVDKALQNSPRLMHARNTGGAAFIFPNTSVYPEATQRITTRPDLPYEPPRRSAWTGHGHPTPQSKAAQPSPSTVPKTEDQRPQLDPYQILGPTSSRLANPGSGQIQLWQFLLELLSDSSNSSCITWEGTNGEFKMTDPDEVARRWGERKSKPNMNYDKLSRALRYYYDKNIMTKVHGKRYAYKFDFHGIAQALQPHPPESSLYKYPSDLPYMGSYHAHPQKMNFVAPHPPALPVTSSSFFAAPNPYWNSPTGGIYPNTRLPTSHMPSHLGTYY
# Summary of the method: as §1
# ELF1 = ELF1 (Homo sapiens, UniProt P32519 1-619); settings: protein: recombinant; tags: N-terminal GST; dsDNA, one strand shown
# Summary of the method: as §1
# EHF = molecular target: T5, EHF (Homo sapiens, UniProt Q9NZC4 1-300); settings: protein: recombinant; tags: N-terminal GST; dsDNA, one strand shown
# T5 sequence: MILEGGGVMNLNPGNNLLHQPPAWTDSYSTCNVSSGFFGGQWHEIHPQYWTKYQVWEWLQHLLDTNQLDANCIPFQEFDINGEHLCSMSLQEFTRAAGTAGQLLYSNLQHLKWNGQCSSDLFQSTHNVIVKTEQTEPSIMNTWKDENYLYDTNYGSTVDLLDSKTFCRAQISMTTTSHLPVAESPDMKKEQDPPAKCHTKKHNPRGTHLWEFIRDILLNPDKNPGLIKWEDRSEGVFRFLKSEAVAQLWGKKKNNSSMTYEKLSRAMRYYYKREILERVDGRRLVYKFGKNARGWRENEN
# Summary of the method: as §1
# SPI1 = SPI1 (Homo sapiens, UniProt P17947 1-270); settings: protein: recombinant; tags: N-terminal GST; dsDNA, one strand shown
# Summary of the method: as §1
# SPIB = SPIB (Homo sapiens, UniProt Q01892 1-262); settings: protein: recombinant; tags: N-terminal GST; dsDNA, one strand shown
# Summary of the method: as §1
# ELK3 = molecular target: T6, ELK3 (Homo sapiens, UniProt P41970 1-407); settings: protein: recombinant; tags: N-terminal GST; dsDNA, one strand shown
# T6 sequence: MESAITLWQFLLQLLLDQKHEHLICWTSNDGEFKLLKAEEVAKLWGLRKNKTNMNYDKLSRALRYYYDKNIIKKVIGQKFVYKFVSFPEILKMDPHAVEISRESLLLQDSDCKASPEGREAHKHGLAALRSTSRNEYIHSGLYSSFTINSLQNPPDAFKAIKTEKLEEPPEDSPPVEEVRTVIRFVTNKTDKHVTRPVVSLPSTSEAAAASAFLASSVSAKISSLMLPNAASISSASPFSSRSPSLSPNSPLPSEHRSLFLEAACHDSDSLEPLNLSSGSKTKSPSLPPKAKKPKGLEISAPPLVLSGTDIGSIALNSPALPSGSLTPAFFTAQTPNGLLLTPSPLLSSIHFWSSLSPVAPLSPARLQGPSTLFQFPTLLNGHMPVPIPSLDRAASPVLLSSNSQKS
# Summary of the method: as §1
# FEV = molecular target: T7, FEV (Homo sapiens, UniProt Q99581 1-238); settings: protein: recombinant; tags: N-terminal GST; dsDNA, one strand shown
# T7 sequence: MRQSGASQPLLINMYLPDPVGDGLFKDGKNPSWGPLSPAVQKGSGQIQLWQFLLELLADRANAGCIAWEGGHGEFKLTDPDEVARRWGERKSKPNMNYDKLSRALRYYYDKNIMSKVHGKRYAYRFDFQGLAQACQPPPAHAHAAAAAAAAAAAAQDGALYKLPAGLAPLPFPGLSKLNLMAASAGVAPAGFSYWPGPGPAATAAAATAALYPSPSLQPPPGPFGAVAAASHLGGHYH
# Summary of the method: as §1
# ETV5 = ETV5 (Homo sapiens, UniProt P41161 1-510); settings: protein: recombinant; tags: N-terminal GST; dsDNA, one strand shown
# Summary of the method: as §1
# HSF1 = HSF1 (Homo sapiens, UniProt Q00613 1-529); settings: protein: recombinant; tags: N-terminal GST; chain copies: 3; dsDNA, one strand shown
# Summary of the method: as §1
# SPIC = molecular target: T8, SPIC (Homo sapiens, UniProt Q8N5J4 1-248); settings: protein: recombinant; tags: N-terminal GST; dsDNA, one strand shown
# T8 sequence: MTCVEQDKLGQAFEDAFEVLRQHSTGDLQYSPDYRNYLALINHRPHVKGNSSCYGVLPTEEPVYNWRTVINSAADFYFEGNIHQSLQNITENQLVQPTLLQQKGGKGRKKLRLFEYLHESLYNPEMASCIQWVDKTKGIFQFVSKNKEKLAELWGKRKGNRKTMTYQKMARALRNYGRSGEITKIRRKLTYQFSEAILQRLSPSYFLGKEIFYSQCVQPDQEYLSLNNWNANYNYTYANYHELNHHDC
# Summary of the method: as §1
# ELF4 = ELF4 (Homo sapiens, UniProt Q99607 1-663); settings: protein: recombinant; tags: N-terminal GST; dsDNA, one strand shown
# Summary of the method: as §1
# ELK4 = molecular target: T9, ELK4 (Homo sapiens, UniProt P28324-2 1-405); settings: protein: recombinant; tags: N-terminal GST; dsDNA, one strand shown
# T9 sequence: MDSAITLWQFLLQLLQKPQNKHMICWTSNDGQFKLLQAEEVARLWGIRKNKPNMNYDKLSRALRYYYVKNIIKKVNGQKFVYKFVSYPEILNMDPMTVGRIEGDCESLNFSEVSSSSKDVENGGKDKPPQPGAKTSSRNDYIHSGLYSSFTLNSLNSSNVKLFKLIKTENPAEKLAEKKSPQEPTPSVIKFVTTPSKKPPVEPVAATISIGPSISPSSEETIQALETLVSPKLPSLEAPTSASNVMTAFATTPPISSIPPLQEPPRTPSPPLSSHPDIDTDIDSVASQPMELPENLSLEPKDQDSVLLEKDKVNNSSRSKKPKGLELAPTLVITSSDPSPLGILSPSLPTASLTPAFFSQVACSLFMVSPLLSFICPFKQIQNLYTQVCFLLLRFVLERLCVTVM
# Summary of the method: as §1
# ETV2 = molecular target: T10, ETV2 (Homo sapiens, UniProt O00321 1-342); settings: protein: recombinant; tags: N-terminal GST; dsDNA, one strand shown
# T10 sequence: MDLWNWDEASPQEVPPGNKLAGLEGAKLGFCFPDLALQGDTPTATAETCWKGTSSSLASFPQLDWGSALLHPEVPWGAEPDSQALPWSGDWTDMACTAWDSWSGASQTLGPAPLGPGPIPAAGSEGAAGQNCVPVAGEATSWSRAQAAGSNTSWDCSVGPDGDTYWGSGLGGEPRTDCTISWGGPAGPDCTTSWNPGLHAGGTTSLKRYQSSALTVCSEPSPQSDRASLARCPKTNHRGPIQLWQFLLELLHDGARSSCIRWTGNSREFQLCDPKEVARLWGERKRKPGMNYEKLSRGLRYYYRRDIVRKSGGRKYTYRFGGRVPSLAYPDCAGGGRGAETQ
# Summary of the method: as §1
# ELF3 = molecular target: T11, ELF3 (Homo sapiens, UniProt P78545 1-371); settings: protein: recombinant; tags: N-terminal GST; dsDNA, one strand shown
# T11 sequence: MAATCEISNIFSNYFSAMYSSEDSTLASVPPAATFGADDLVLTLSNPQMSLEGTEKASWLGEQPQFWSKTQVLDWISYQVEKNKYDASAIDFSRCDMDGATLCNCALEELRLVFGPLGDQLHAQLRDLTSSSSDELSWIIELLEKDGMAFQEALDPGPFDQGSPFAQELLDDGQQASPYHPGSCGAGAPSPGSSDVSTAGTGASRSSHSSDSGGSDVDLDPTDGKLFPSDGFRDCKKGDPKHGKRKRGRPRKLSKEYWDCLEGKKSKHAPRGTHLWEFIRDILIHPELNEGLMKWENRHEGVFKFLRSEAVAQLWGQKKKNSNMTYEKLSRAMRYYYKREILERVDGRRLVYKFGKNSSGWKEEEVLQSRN
# Summary of the method: as §1
# CRX = CRX (Homo sapiens, UniProt O43186 1-299); settings: protein: recombinant; tags: N-terminal GST; dsDNA, one strand shown
# Summary of the method: as §1
# ETV1 = ETV1 (Homo sapiens, UniProt P50549 1-477); settings: protein: recombinant; tags: N-terminal GST; dsDNA, one strand shown
# Summary of the method: as §1
# CRX, sequence (O43186 whole entry): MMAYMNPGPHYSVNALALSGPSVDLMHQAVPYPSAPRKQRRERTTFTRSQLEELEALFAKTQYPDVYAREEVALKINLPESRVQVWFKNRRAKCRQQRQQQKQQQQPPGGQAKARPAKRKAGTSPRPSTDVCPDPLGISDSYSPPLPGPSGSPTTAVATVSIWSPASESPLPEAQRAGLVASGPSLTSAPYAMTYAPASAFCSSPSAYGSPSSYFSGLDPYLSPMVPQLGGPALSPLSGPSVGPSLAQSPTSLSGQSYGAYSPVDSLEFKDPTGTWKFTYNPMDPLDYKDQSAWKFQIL
# ELF1, sequence (P32519 whole entry): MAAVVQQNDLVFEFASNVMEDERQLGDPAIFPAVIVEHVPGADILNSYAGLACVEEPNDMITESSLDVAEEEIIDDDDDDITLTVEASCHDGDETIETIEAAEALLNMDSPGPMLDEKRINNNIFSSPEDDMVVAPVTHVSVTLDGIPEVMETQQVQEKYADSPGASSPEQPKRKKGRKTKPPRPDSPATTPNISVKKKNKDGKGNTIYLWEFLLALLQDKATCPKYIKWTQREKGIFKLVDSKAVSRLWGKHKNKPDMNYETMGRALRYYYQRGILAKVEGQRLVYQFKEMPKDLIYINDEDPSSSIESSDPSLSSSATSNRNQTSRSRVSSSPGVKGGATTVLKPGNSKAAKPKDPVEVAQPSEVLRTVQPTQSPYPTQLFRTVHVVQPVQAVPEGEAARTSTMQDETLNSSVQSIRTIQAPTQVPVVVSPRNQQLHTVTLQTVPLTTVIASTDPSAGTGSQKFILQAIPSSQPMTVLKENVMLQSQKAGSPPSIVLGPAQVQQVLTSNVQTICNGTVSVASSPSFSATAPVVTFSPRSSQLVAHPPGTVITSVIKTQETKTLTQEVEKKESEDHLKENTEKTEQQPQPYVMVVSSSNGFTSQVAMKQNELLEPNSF
# HSF1, sequence (Q00613 whole entry): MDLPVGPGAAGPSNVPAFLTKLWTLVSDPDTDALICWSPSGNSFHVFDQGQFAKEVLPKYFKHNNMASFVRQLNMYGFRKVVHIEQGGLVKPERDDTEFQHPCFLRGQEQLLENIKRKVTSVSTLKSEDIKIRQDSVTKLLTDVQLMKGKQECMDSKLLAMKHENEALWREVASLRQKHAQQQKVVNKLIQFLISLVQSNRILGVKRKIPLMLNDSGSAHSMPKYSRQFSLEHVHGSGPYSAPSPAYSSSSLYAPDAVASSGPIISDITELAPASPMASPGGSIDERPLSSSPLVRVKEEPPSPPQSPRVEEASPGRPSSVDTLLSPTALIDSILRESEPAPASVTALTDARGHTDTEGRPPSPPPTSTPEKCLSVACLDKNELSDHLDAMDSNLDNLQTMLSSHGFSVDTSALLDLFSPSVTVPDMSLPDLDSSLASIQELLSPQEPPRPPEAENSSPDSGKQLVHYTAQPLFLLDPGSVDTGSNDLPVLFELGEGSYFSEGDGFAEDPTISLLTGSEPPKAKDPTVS
# ETV5, sequence (P41161 whole entry): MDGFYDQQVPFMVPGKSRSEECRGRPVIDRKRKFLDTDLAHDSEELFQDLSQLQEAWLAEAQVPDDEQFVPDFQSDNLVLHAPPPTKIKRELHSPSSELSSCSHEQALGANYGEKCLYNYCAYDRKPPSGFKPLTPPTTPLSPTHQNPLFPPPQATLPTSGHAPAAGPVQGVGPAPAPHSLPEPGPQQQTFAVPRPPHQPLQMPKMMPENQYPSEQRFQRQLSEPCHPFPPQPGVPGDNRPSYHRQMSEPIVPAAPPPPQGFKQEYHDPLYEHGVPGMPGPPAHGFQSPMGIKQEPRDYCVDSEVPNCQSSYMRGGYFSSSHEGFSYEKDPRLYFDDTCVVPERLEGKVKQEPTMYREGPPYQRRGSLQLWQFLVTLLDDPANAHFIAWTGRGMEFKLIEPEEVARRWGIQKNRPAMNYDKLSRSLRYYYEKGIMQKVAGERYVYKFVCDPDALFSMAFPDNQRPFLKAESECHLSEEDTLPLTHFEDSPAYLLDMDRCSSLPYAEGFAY
# ETV1, sequence (P50549 whole entry): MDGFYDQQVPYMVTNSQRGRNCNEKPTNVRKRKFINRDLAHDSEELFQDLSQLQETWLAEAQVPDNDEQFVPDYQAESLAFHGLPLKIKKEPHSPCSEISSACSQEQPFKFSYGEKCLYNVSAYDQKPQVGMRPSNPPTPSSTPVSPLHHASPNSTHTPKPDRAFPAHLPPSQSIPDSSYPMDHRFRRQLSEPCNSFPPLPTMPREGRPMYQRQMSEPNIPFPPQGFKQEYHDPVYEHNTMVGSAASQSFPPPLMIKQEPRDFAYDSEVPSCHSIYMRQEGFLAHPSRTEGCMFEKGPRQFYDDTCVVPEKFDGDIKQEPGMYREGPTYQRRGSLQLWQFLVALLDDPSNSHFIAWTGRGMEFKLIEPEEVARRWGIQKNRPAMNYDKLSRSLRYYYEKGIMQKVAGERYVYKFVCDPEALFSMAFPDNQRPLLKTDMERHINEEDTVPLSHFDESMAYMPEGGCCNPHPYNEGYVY
# ELF4, sequence (Q99607 whole entry): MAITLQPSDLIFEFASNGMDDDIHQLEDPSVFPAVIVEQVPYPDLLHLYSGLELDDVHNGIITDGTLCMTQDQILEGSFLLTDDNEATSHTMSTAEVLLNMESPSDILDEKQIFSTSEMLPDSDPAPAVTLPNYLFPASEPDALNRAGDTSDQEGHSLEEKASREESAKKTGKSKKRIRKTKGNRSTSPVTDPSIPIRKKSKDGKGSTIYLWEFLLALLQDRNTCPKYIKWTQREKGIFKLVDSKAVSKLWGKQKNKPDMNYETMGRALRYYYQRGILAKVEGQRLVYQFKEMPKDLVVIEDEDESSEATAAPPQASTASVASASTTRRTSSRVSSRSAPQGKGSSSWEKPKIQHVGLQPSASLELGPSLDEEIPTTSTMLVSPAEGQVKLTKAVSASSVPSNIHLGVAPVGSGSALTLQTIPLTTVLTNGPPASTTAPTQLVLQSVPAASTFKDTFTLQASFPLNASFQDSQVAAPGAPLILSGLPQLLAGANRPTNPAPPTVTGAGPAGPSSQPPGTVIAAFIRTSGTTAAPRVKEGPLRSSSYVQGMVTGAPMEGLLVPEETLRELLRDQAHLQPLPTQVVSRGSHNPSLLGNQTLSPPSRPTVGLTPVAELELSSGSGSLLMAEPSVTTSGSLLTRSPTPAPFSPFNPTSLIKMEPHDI
# SPIB, sequence (Q01892 whole entry): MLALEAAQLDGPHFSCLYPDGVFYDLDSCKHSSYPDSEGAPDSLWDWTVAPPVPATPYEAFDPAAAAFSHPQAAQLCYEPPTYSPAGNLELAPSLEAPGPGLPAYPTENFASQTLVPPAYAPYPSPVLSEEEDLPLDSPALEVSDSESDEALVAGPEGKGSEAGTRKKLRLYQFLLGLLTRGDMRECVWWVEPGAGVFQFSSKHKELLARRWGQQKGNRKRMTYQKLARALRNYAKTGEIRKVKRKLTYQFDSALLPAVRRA
sequence,measurement,setting,value
TCGTTC,binding signal,FLI1,"1.17 fold enrichment (6-mer frequency, TF over GST control)"
same,binding signal,ELK1,"1.15 fold enrichment (6-mer frequency, TF over GST control)"
same,binding signal,GABPA,"1.33 fold enrichment (6-mer frequency, TF over GST control)"
same,binding signal,ERG,"1.27 fold enrichment (6-mer frequency, TF over GST control)"
same,binding signal,ELF1,"1.15 fold enrichment (6-mer frequency, TF over GST control)"
same,binding signal,EHF,"1.23 fold enrichment (6-mer frequency, TF over GST control)"
same,binding signal,SPI1,"1.17 fold enrichment (6-mer frequency, TF over GST control)"
same,binding signal,SPIB,"1.23 fold enrichment (6-mer frequency, TF over GST control)"
same,binding signal,ELK3,"1.23 fold enrichment (6-mer frequency, TF over GST control)"
same,binding signal,FEV,"1.23 fold enrichment (6-mer frequency, TF over GST control)"
same,binding signal,ETV5,"1.29 fold enrichment (6-mer frequency, TF over GST control)"
same,binding signal,HSF1,"1.39 fold enrichment (6-mer frequency, TF over GST control)"
same,binding signal,SPIC,"1.23 fold enrichment (6-mer frequency, TF over GST control)"
same,binding signal,ELF4,"1.31 fold enrichment (6-mer frequency, TF over GST control)"
same,binding signal,ELK4,"1.39 fold enrichment (6-mer frequency, TF over GST control)"
same,binding signal,ETV2,"1.37 fold enrichment (6-mer frequency, TF over GST control)"
same,binding signal,ELF3,"1.15 fold enrichment (6-mer frequency, TF over GST control)"
same,binding signal,CRX,"1.04 fold enrichment (6-mer frequency, TF over GST control)"
same,binding signal,ETV1,"1.2 fold enrichment (6-mer frequency, TF over GST control)"
